# Results reported in the supplement of paper PMC10646978.
# ± gives the standard deviation.
# Tests used:
# Settings in all cases: modulator concentration 10 µM
# [1] = test system: RAW-Dual (murine macrophage reporter line); test: NF-kB reporter (SEAP) activity fold change vs agonist alone; higher = enhanced NF-kB activity
# In short: (§1)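 Overnight stimulation with a PRR agonist followed pre-incubation for 1 hour at 37 °C with compound at 10 μM final. This was done in RAW-Dual murine macrophage reporter cells seeded at 50 000 per well in 384-well plates. NF-κB (SEAP, QUANTI-Blue absorbance at 620 nm) and IRF (Lucia luciferase, QUANTI-Luc luminescence) were read from the supernatant. Each reporter's fold change relative to the mean agonist-only control on the same plate was averaged over replicate plates.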
# [2] = test system: RAW-Dual (murine macrophage reporter line); test: IRF reporter (Lucia luciferase) activity fold change vs agonist alone; higher = enhanced IRF activity
# In short: as §1
# [3] = test system: RAW-Dual (murine macrophage reporter line); test: viability score (confluency relative to resting cells, overnight) (fraction); higher = more viable, active = viable (0.7 or more)
# In short: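 Confluency was the readout: RAW-Dual macrophages were imaged with IncuCyte after an overnight exposure to compound at 10 μM final. IncuCyte software produced two masks over all imaged wells. The viability score expresses confluency against resting cells, and both masks had to exceed 70% of resting cells for a compound to meet the cutoff.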
# [4] = agonist: CpG ODN 1826 0.5 ug/mL
Structure (SMILES),"NF-kB reporter [1, 4]",NF-kB reporter ([1]; agonist: LPS 0.1 ug/mL),NF-kB reporter ([1]; agonist: MPLA […]),IRF reporter ([2]; agonist: 3'3'-cGAMP 10 ug/mL),IRF reporter ([2]; agonist: LPS 0.1 ug/mL),IRF reporter ([2]; agonist: MPLA […]),viability score [3]
Cc1cccc(C(=O)N2CCCC(c3nnc(CC(C)(C)C)o3)C2)c1 (configuration not stated),0.877 ± 0.037,0.942 ± 0.16,1.35 ± 0.08,0.924 ± 0.043,1.33 ± 0.3,1.36 ± 0.47,0.944 (active)
COCCN(CCOC)C(=O)Cc1csc2nc(-c3ccc(F)cc3)cn12,1.1 ± 0.27,0.966 ± 0.084,0.949 ± 0.067,0.947 ± 0.064,1.09 ± 0.15,1.31 ± 0.24,0.653 (inactive)
Clc1ccc(Nc2nc3nonc3nc2NC2C3CC4CC(C3)CC2C4)cc1 (configuration not stated),1.15 ± 0.12,1.15 ± 0.07,1.2 ± 0.096,0.702 ± 0.27,1.32 ± 0.17,1.15 ± 0.16,0.931 (active)
Cl.NCCCC[C@H](N)C(=O)O,1.03 ± 0.31,0.949 ± 0.063,1.01 ± 0.064,0.867 ± 0.052,1.2 ± 0.14,1.12 ± 0.18,1.01 (active)
CCOC(=O)C1=C(C)NC(C)=C(C(=O)OC)C1c1cccc(Cl)c1Cl (configuration not stated),0.824 ± 0.081,0.603 ± 0.053,0.764 ± 0.068,1.13 ± 0.06,1.35 ± 0.095,1.03 ± 0.17,0.859 (active)
Cc1cccc(N=c2scc(-c3ccc([N+](=O)[O-])cc3)n2-c2cccc(C)c2C)c1C,0.863 ± 0.065,1.04 ± 0.078,0.906 ± 0.054,0.864 ± 0.029,1.37 ± 0.088,1.11 ± 0.16,1 (active)
COC(=O)C1=C(C)NC(C)=C(C(=O)OC)C1c1ccc(-c2ccc(Cl)cc2Cl)o1,1.01 ± 0.081,0.943 ± 0.064,0.922 ± 0.092,0.872 ± 0.022,1.23 ± 0.11,1.22 ± 0.22,1.02 (active)
Cc1cc(C)nc(NC#N)n1,0.919 ± 0.072,0.966 ± 0.11,0.971 ± 0.061,0.776 ± 0.1,1.02 ± 0.13,1.18 ± 0.2,0.998 (active)
Cc1cccc(C)c1NC(=O)CC(C)c1ccccc1 (configuration not stated),0.982 ± 0.31,1.12 ± 0.16,1.2 ± 0.14,1.03 ± 0.033,0.937 ± 0.25,1.17 ± 0.33,0.915 (active)
Nc1nccs1,0.948 ± 0.14,1.22 ± 0.088,0.91 ± 0.055,0.89 ± 0.03,1.32 ± 0.16,1.2 ± 0.09,1 (active)
Cc1ccc2nc(NC(=O)CSc3nc4c(c(=O)n3-c3ccccc3)SCC4)sc2c1,0.845 ± 0.11,0.887 ± 0.1,0.853 ± 0.081,0.662 ± 0.021,1.16 ± 0.14,1.27 ± 0.18,1.02 (active)
Oc1c2c(nc3cc(-c4ccc(Cl)cc4)nn13)CCS2,1.1 ± 0.09,0.945 ± 0.12,0.973 ± 0.031,0.976 ± 0.038,0.967 ± 0.047,1.11 ± 0.14,0.998 (active)
O=C(NCCCO)C(=O)Nc1ccccc1F,0.815 ± 0.07,0.894 ± 0.045,1 ± 0.099,0.968 ± 0.062,1.39 ± 0.08,1.46 ± 0.14,1 (active)
Cc1ccc(C2(O)C=CC(C)(C(Cl)(Cl)Cl)C=C2)cc1 (configuration not stated),0.687 ± 0.054,0.974 ± 0.063,1.02 ± 0.067,0.455 ± 0.093,0.989 ± 0.047,0.915 ± 0.14,1 (active)
CCN(CC)CCOC(=O)C(c1ccccc1)c1ccccc1.Cl,0.913 ± 0.08,0.887 ± 0.067,0.965 ± 0.084,1.58 ± 0.074,1.29 ± 0.12,1.49 ± 0.12,0.941 (active)
CCn1cc(C(=O)O)c(=O)c2cc(F)c(N3CCN(C)CC3)cc21.CS(=O)(=O)O.O.O,0.788 ± 0.11,1.13 ± 0.13,0.897 ± 0.05,0.863 ± 0.026,1.37 ± 0.12,1.07 ± 0.16,0.991 (active)
O=C1C(CCC(O)c2ccc(F)cc2)C(c2ccc(O)cc2)N1c1ccc(F)cc1 (configuration not stated),1.09 ± 0.085,0.898 ± 0.16,1.04 ± 0.098,0.942 ± 0.034,1.16 ± 0.2,1.18 ± 0.25,1.01 (active)
COc1cc(Nc2ncc(F)c(Nc3ccc4c(n3)N(COP(=O)(O)O)C(=O)C(C)(C)O4)n2)cc(OC)c1OC,0.724 ± 0.063,0.825 ± 0.072,1.12 ± 0.1,0.869 ± 0.098,1.18 ± 0.22,1.25 ± 0.35,0.931 (active)
Cc1cccc(NC(=O)Cc2nnc(NC(=O)Nc3ccc(F)cc3)s2)c1,1.02 ± 0.11,1.03 ± 0.059,0.917 ± 0.055,1 ± 0.051,1.53 ± 0.12,1.11 ± 0.15,1.01 (active)
CN1CCN(CCOc2cc(OC3CCOCC3)c3c(Nc4c(Cl)ccc5c4OCO5)ncnc3c2)CC1,0.135 ± 0.02,1.48 ± 0.29,1.99 ± 0.11,0.395 ± 0.012,0.597 ± 0.13,0.983 ± 0.17,0.886 (active)
Cc1c(C)c2c(c(C)c1O)CCC(C)(C(=O)O)O2 (configuration not stated) [Prestw-530],1.14 ± 0.13,1.03 ± 0.078,0.98 ± 0.03,0.986 ± 0.042,0.98 ± 0.054,1.03 ± 0.1,0.998 (active)
Cc1ccc(-c2ncc(Cl)cc2-c2ccc(S(C)(=O)=O)cc2)cn1,1.03 ± 0.17,1.15 ± 0.33,0.973 ± 0.054,1.05 ± 0.038,1.29 ± 0.4,1.37 ± 0.1,1 (active)
CCOC(=O)C1=C(C)NC(C)=C(C(=O)OCC)C1c1cc(Cl)cc(Cl)c1OC,0.478 ± 0.064,0.44 ± 0.037,1.05 ± 0.1,1.07 ± 0.16,0.852 ± 0.039,2.23 ± 0.43,0.216 (inactive)
COc1cc2nc(N3CCN(C(=O)C4COc5ccccc5O4)CC3)nc(N)c2cc1OC (configuration not stated) [Prestw-858],0.138 ± 0.011,0.961 ± 0.071,1.34 ± 0.15,0.248 ± 0.012,1.19 ± 0.075,1.29 ± 0.13,0.953 (active)
O=S(=O)(c1ccc(F)cc1)N1CCC(c2nc3ccccc3[nH]2)CC1,1.19 ± 0.085,1.08 ± 0.082,1.03 ± 0.028,0.913 ± 0.033,1.01 ± 0.093,0.997 ± 0.15,0.964 (active)
CCN(CC)CCNC(=O)c1cc(S(C)(=O)=O)ccc1OC.Cl,1.02 ± 0.13,1.16 ± 0.078,0.975 ± 0.021,0.94 ± 0.056,0.989 ± 0.11,1 ± 0.13,0.998 (active)
